Screening results deposited in PubChem BioAssay by National Center for Advancing Translational Sciences (NCATS).
hNpr1 antagonist – Natriuretic polypeptide receptor (hNpr1) antagonism - Primary qHTS; actives 1.6% (n = 76,000); HEK293 hNpr1 GloSensor cGMP, ANP-stimulated luminescence; AID 1347048, 2019; Potency, µM (titrated, usually from 46.3 µM), for the others: at the highest dose activity change, negative = inhibition, most hits filed as inhibitors; calls by dose curve; also: nearly all actives have a fitted effect of over 60% in size
Target sequence (P16066 whole entry, looked up): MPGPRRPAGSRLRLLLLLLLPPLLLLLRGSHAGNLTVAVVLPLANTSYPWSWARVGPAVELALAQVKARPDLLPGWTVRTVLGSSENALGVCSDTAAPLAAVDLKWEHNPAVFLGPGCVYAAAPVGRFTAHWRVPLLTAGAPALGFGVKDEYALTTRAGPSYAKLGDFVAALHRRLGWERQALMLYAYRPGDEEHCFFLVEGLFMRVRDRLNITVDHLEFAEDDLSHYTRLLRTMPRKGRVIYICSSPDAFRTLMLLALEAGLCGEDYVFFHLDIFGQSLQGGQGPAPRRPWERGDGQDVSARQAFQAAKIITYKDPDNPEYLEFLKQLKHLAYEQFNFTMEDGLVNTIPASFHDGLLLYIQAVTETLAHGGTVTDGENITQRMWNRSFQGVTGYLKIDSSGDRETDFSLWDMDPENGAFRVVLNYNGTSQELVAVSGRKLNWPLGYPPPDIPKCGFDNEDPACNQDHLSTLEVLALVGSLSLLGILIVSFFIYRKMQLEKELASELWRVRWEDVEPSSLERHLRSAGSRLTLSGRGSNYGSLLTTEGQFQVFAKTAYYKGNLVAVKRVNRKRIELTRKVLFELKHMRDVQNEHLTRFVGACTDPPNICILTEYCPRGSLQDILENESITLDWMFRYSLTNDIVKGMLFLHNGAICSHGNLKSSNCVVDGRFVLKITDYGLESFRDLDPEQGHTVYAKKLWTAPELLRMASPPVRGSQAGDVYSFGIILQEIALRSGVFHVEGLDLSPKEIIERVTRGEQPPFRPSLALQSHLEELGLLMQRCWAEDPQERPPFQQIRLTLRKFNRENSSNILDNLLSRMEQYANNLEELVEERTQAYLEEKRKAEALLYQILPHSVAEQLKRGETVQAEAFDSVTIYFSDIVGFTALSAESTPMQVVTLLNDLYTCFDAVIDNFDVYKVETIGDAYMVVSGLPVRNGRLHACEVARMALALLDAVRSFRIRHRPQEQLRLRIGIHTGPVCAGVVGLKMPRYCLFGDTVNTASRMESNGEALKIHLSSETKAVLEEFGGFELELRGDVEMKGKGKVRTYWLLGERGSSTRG
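Compound pre-incubated 30 min at room temperature on GloSensor-loaded HEK293 cells stably carrying hNpr1 and the pGS-40F cGMP biosensor. Stimulation uses hNppA at 0.1 nM final; luminescence is taken at baseline and 20 min post-agonist.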
GPT2 inhibitor – Primary qHTS assay for inhibitors of Glutamate pyruvate transaminase 2 (GPT2). Alanine aminotransferase 2 (Homo sapiens), Q8TD30. Recombinant GPT2, coupled pyruvate oxidase/HRP Amplex Red fluorescence. Potency, µM (titrated, usually from 57.7 µM), for the others: at the top dose activity change, negative = inhibition, usual class: inhibitors. actives 0.25% (n = 100,000); also: nearly all actives have a fitted effect of over 60% in size
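Recombinant GPT2 (10ng/uL) with 250uM a-KG and 2mM L-alanine, 30 min at room temperature, in HEPES pH 7.5 buffer. Pyruvate detected by pyruvate oxidase/HRP/Amplex Red fluorescence after 30 min in the dark; AOA (50uM) as positive control.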
HEK cytotox – Cytotoxic Profiling in HEK 293 Cell Line of Diverse Libraries Using Quantitative High-Throughput Screening | Potency, µM (series often up to 115 µM), for the others: at the highest dose activity change, negative = cytotoxicity, actives largely listed as inhibitors | actives 6.6% (n = 94,000) | HEK 293 viability, ATP luminescence (CellTiter-Glo), 48-72 h; also: nearly all actives have a fitted effect of over 60% in size
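HEK 293 seeded at 250 cells/well receive compound via pintool. After 48 or 72 hr at 37 degree Celsius, 5% CO2 and 95% humidity, CellTiter-Glo is dispensed and luminescence read following 10 min at room temperature.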
Luciferase inh – Firefly luciferase inhibition profiling of diverse chemical library using quantitative high-throughput screening. AID 1347043, 2019. Potency, µM (titrated, usually from 115 µM), actives largely listed as inhibitors. actives 2.5% (n = 76,000). Luciferin 4-monooxygenase (Photinus pyralis), P08659. purified P. pyralis luciferase, luminescence, biochemical; also: nearly all actives have a fitted effect of over 65% in size
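Cell-free enzyme assay, 10nM P. pyralis luciferase, luciferin and ATP each at 10uM. Inhibition profiled over a 6-point titration, read as luminescence.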
3T3 cytotox – Cytotoxic Profiling in NIH 3T3 Cell Line of Diverse Libraries Using Quantitative High-Throughput Screening | Potency, µM (series often up to 96.7 µM), for inactives: at the top dose activity change, negative = cytotoxicity, actives largely listed as inhibitors | NIH 3T3 viability, CellTiter-Glo ATP luminescence, 48-72 h | actives 4.3% (n = 94,000); also: nearly all actives have a fitted effect of over 55% in size
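Mouse fibroblast NIH 3T3 cells, 400 per well, received compound via pintool and were incubated for 48 or 72 hr prior to CellTiter-Glo ATP luminescence measurement.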
* hit, by the source's call; i = inactive; ? = inconclusive; nt = not tested or not shown; [ ] = another dose, or the depositor's remark. Most compounds without a hit are left out; they make up all but 10% or so of the library. Unless noted, calls follow the shape of the dose curve; as a rule, active = well fitted curve in the direction sought with a large enough effect; inconclusive = small, poorly fitted or top-dose-only effect, or another doubt; inactive = no such curve, though single readings can be large; an effect the other way counts as inactive or inconclusive. % is scaled to controls: 0 for no effect and ±100 for the full control effect; potency is read from the fitted curve at half-maximal effect.

SMILES	hNpr1 antagonist	GPT2 inhibitor	HEK cytotox	Luciferase inh	3T3 cytotox
CC(C)N[C@H]1CC(C)(C)[C@@H]2C[C@@](C)(O)CC[C@]12CCC(=O)NCCc1c[nH]c2ccccc12	-0.2%	i	?	i	?
COc1cccc(CNC[C@H]2O[C@H](Cc3cc(CN4CCOCC4)on3)CC[C@@H]2O)c1	0.1%[70.6 µM]	-4.4%[88.5 µM]	-22.2%[172 µM]	i	0.2%[174 µM]
CCN1c2cc(C(=O)N3CCN(c4ccccc4)CC3)ccc2C(=O)N2CCCCCC21 (centres undefined)	0.0%	4.1%	28.2µM*	i	-23.2%
COc1cccc(C(=O)N2CCCN(c3cc(-c4ccc(Cl)cc4)[nH]n3)CC2)c1	?	i	?	i	?
CN(c1cc(=O)c2ccnc(-c3ccc(O)c(F)c3)c2o1)C1CCOCC1	-3.2%[70.6 µM]	?	-19.5%[172 µM]	i	8.91µM*
Cc1ccc(CN2CC(Oc3ccccc3C(=O)N3CCOCC3)C2)cc1C	1.5%	0.6%	44.7µM*	i	?
N#Cc1ccc(CN2CCC3(COc4ccccc4C(=O)N3)C2)cc1 (centres undefined)	?	-4.0%[88.5 µM]	63.1µM*	i	31.6µM*
O=C1NC(=O)C(=Cc2ccc3nccc(-c4ccncc4)c3c2)S1	nt	2.6%	nt	nt	nt
O=C1NCCCCCCN(Cc2ccc(C(F)(F)F)cc2)[C@H]2CCC[C@@H]12	-22.6%	1.6%	39.8µM*	i	?
COc1cc(Cl)c(C)cc1NC(=O)Cn1cccc1-c1nc(-c2ccc3c(c2)OCO3)no1	1.5%	i	-19.5%	i	-16.4%
CC1=C[C@@H](CNS(=O)(=O)c2ccccc2)[C@H](C(C)C)C[C@H]1Cc1nnc(-c2ccncc2)o1	?	-0.4%	25.1µM*	i	20µM*
CCOC(=O)C1(Cc2ccc(Cl)cc2)CCN(Cc2ccc(OC)cc2O)CC1	?	-11.1%	?	i	?
CCCc1noc(-c2cn(C3CCN(C(=O)c4cc(F)cc(F)c4)CC3)nn2)n1	-6.0%	i	?	i	-24.6%
CCC1Oc2ccc(NC(=O)Cc3cccs3)cc2CN(C(CC)c2ccccc2)C1=O (centres undefined)	-16.6%	0.9%	-17.6%	i	?
CC(Oc1cccc(Cl)c1)C(=O)N1CCN(c2cc(-c3cccs3)[nH]n2)CC1 (centres undefined)	?	-6.7%	35.5µM*	i	?
NC(=O)Cc1c[nH]c2ncc(-c3cccc(N4CCOCC4)c3)cc12	1.8%[70.6 µM]	?	-8.2%[172 µM]	i	100µM*
CC(C)(C)CN1CCOC[C@H]1c1ncc(-c2cccc(Cl)c2)[nH]1	-18.0%[70.6 µM]	1.0%[88.5 µM]	100µM*	i	89.1µM*
CN1CCC2(C1)CN(CC1CC1)c1ccc(C(=O)Nc3ccccc3)cc12 (centres undefined)	-0.7%[70.6 µM]	1.5%[88.5 µM]	?	?	?
Cc1ccc(NC(=O)c2cc3c(N(C)Cc4ccccc4)nc(C)cn3n2)c(F)c1	4.2%	-2.0%	?	i	-25.0%
Cc1ccncc1C(=O)N1CCC(C(=O)N2CCCCCCNC(=O)CC2)CC1	0.1%	i	i	i	-16.1%
CC(C)(C)c1ccnc(N[C@H]2CO[C@H]3[C@@H]2OC[C@@H]3NS(=O)(=O)c2cccs2)n1	10µM*	-11.3%[88.5 µM]	?	?	79.4µM*
CC(Cc1ccncc1)Nc1nccc(-c2cnn(-c3ccccc3)c2)n1 (centres undefined)	-24.0%	i	39.8µM*	?	?
CN1CCN(c2ccc(-c3nccc4c(=O)cc(N(C)C5CCOCC5)oc34)cn2)CC1	3.9%[70.6 µM]	-6.9%[88.5 µM]	i	i	89.1µM*
CCc1nncn1C1CCN(S(=O)(=O)c2ccc(Cl)cc2C)CC1	nt	-2.8%	1.5%	nt	-6.7%
Cc1ccc2c(n1)N(C)[C@H](CO)CCN(Cc1ccc(Cl)cc1)C2	-1.8%[70.6 µM]	?	70.8µM*	i	?
SMILES	hNpr1 antagonist	GPT2 inhibitor	HEK cytotox	Luciferase inh	3T3 cytotox
COc1ccccc1-c1cc(NCc2cccnc2)c2onc(C)c2n1	4.2%[70.6 µM]	-0.5%[88.5 µM]	?	i	?
COc1ncccc1-c1ccnc(-c2nnc(C)n2C2CCCCC2)c1	3.0%[70.6 µM]	?	?	i	-25.9%[138 µM]
CN1CCC2(C1)CN(CC1CCOCC1)c1ccc(C(=O)NCCCO)cc12 (centres undefined)	-1.0%[70.6 µM]	?	?	i	89.1µM*
O=C(Cc1c(F)cccc1Cl)N1CCCN(c2cc(-c3ccccc3)[nH]n2)CC1	-10.0%	?	?	i	?
C[C@@H]1C(=O)O[C@H]2[C@H]1CC[C@@]1(C)Cc3sc(NC(=O)CN(C)C)nc3[C@@H](C)[C@H]21	15.8µM*	-15.2%[88.5 µM]	-9.4%[172 µM]	3.16µM*	-15.4%[174 µM]
COc1ccc(F)cc1-c1ccc(CN2CCCCC2C(=O)N2CCN(c3ncccn3)CC2)cc1 (centres undefined)	nt	nt	44.7µM*	nt	?
COc1ccccc1-c1cc(C(=O)Nc2cccc(C(F)(F)F)c2)c2cnn(C)c2n1	nt	nt	14.1µM*	nt	?
CCN1C(=O)C2CC3(CCN(C(=O)CN4CCCC4=O)CC3)CN2C1=O (centres undefined)	4.4%	-10.8%	i	i	0.1%
O=C(NCc1ccc(C(F)(F)F)cc1)c1ccc2nnc(C3CCOCC3)n2c1	nt	nt	-15.2%	nt	-32.9%
Cc1noc(C)c1Cc1ccc(C(=O)N2CCC(C)(c3noc(-c4cccnc4)n3)CC2)o1	-22.7%	i	?	i	31.6µM*
COc1ccc(C(=O)N[C@H]2C[C@@H](Cc3cc(COc4ccccc4)on3)C2(C)C)cc1	?	-10.3%[88.5 µM]	?	i	28.2µM*
CCc1ccc(S(=O)(=O)N2CCC(OC3CCN(Cc4ccccc4)CC3)CC2)cc1	-0.7%	i	?	i	35.5µM*
CCOc1ccc(C(=O)NC2CCc3n[nH]c(=O)n3CC2)cc1OCC (centres undefined)	-0.9%	i	i	i	-3.0%
CCN(CC)Cc1nc(C2(O)CCN(Cc3ccccc3O)CC2)cs1	2.1%[70.6 µM]	-8.3%[88.5 µM]	-24.5%[172 µM]	i	?
CN1C(=O)CCCCC1C(=O)NCCCN1CCc2ccccc2C1 (centres undefined)	-3.6%	1.3%	-1.6%	i	3.3%
